Source: PubChem BioAssay AID540253 (National Center for Advancing Translational Sciences (NCATS), 2011)
Out of some 340,000 compounds screened, about 240 (0.071%) were called active. A call without a number means that no potency is given here. Another 5% or so got no clear call; they are omitted. Calls come from the whole dose curve. The full list was thinned out, with actives kept by preference.

These compounds were tested against Snurportin-1 (Homo sapiens) + GTP-binding nuclear protein Ran (Homo sapiens) + Importin subunit beta-1 (Homo sapiens) (UniProt O95149+P62826+Q14974) (assay: qHTS Assay for Inhibitors of RanGTP induced Rango (Ran-regulated importin-beta cargo) - Importin beta complex dissociation). Conditions: Biochemical FRET Rango-importin beta; series mostly up to 46.1 µM.
Source text: NIH Molecular Libraries Probe Production Centers Network [MLPCN] NIH Chemical Genomics Center [NCGC] MLPCN Grant: R03 MH090808-01A1 Assay Submitter (PI): Petr Kalab NCGC Assay Overview: The small GTPase Ran regulates transport of macromolecules between the nucleus and the cytoplasm (nuclear transport) and has important functions in mitotic spindle assembly, nuclear envelope (NE) formation and nuclear pore complex (NPC) assembly. RanGTP gradient is thought to promote spindle assembly by providing a spatial clue to microtubule nucleation and Aurora A activation. Because the localized release and binding of importin alpha cargos relays this spatial clue to SAFs, inhibitors of the Rango - importin beta complex can then be used in further understanding their role in cell cycle specifically in mitosis progression. […] Activation of Aurora A has been linked to different types of cancer and a number of Aurora kinase inhibitors are being developed as potential canter therapeutics; therefore, identified inhibitors of this complex could be developed into potential anti-mitotic probes for cancer treatment. Purified recombinant proteins Rango - importin beta and RanGTP-RCC1 stock premixes were provided by the assay submitter. The assay used a fluorescence resonance energy transfer (FRET) Rango biosensor that contains the IBB of human snurportin 1 flanked by yellow fluorescent protein (EYFP) at the amino terminus and cerulean CFP10 at the carboxy terminus. […] RanGTP binding to the complex (in the presence of RCC1) releases the Rango from the complex. The flexibility of the IBB in the freed Rango allows the donor - acceptor fluorophores to interact, resulting in a high FRET signal. Inhibitors will therefore be identified based on the ability to interfere with the FRET signal increase. DMSO treated and no RanGTP-RCC1 (buffer only) wells were used as negative and positive controls respectively. FRET readings were obtained at two time points. FRET reading prior to importin beta addition (pre-read) were used flag potential compound interference; FRET reading after importin beta addition (post-read) were used to identify inhibitors.
NCGC Assay Protocol Summary: Two and a half uL/well of Rango- importin beta premix solution (0.1 uM Rango, 0.25 uM importin beta, 1x PBS, 1mM DTT, 0.02% Tween-20, 0.1% BSA final concentrations) was dispensed into 1536-well assay plates (Greiner, solid black medium-binding plates) with Aurora Discovery BioRAPTR Flying Reagent Dispenser (FRD; Beckton-Dickenson). Compound solution (23 nL) was transferred to the assay plate using Kalypsys pin tool equipped with a 1536-pin tool and incubated at room temperature for 5 min followed by a FRET pre-read using the PerkinElmer Envision plate reader. Two and a half uL/well of RanGTP-RCC1 premix solution (0.6 uM Ran, 2mM GTP, 0.2 uM RCC1, 1x PBS, 1mM DTT, 0.02% Tween-20, 0.1% BSA final concentrations) were then added and incubated at room temperature giving a final reaction volume of 5uL. After 45min FRET post-read was obtained via the Envision plate reader using the same optics and settings as the pre-read (CFP/YFP optimized dual optical module D450/D505; excitation mirror CFP 430/24 nm; and emission filters CFP 486/10 nm and YFP 530/10 nm).
Note: nearly all actives have a fitted effect of over 45% in size.
Potency is the fitted concentration of half-maximal effect.

| Compound | Potency |
| --- | --- |
| CCN(CC)S(=O)(=O)c1cccc(NC(=O)c2ccc(S(=O)(=O)N3CCCC3)cc2)c1 | inactive |
| CCCCN(C(=O)CSCc1ccc(C)cc1)c1c(N)n(Cc2ccccc2)c(=O)[nH]c1=O | inactive |
| Cn1c(=S)sc2ccc3ccccc3c21 | inactive |
| O=C(NNC(=O)C1CCCC1)c1ccc(F)cc1 | inactive |
| O=C(Cc1ccc(NC(=O)C2CCCN(C(=O)CCc3ccccc3)C2)cc1)Nc1ccc(C(=O)N2CCOCC2)cc1 (stereo not drawn) | inactive |
| C[C@@H]1ON(C)[C@H]2C[C@H]3c4cc(N5CCN(C)CC5)ccc4CCN3C(=O)[C@@H]12 | inactive |
| O=C(NCC1CCCCC1)NCC1CCCCC1 | inactive |
| O=C(Nc1ccccc1)Oc1cccc2cccnc12 | inactive |
| CC(C)=CCc1ccc(O)c(=O)cc1C(C)C | inactive |
| CSCCC(NC(=O)COc1ccccc1)C(=O)OCc1ccc(Cl)cc1 (stereo not drawn) | inactive |
| Nc1cc2c(cc1Br)-c1ccc(F)cc1C2=O | inactive |
| COc1ccc(N)c(C)c1 | inactive |
| COC(=O)Cc1c(-c2[nH]c3ccccc3c2CC(=O)OC)[nH]c2ccccc12 | inactive |
| CCOC(=O)C(CO)NC(=O)C1(NC(C)=O)CCCC1 (stereo not drawn) | inactive |
| CC(C)Sc1nc(N)nc2c1ncn2C1OC(CO)C(O)C1O (stereo not drawn) | inactive |
| O=C(NNC(=O)c1ccccc1O)c1ccccc1O | inactive |
| O=C1CC[C@@H]2CC3(C[C@@H]4CCN1[C@H]24)Nc1cc([N+](=O)[O-])ccc1NC3=NC1CCCCC1 (stereo partly drawn) | inactive |

| Compound | Potency |
| --- | --- |
| O=C(CC(=O)c1cccnc1)c1ccccc1 | inactive |
| O=C(NCCc1ccccc1)c1c[nH]c2ccc(F)cc2c1=O | inactive |
| CCCC(O)(c1ccccc1)C(c1ccccc1)c1ccccn1 (stereo not drawn) | inactive |
| O=C1/C(=C\c2ccc([N+](=O)[O-])cc2)CS(=O)(=O)C/C1=C/c1ccc([N+](=O)[O-])cc1 | inactive |
| Cc1ccc(/C=C/C(=O)Nc2ccc([N+](=O)[O-])c(NC(=O)/C=C/c3ccc(C)o3)c2)o1 | inactive |
| CC1CCCN(C(=O)Cn2c(=O)oc3cc(S(=O)(=O)N4CCCCC4C)ccc32)C1 (stereo not drawn) | inactive |
| CSCCC(NC(=O)COc1ccccc1)C(=O)N1CCN(c2cccc(C(F)(F)F)c2)CC1 (stereo not drawn) | inactive |
| O=C(/C=C/c1ccc([N+](=O)[O-])o1)NNC(=O)c1ccc(F)cc1 | 20.6 µM [inhibitor] (active) |
| CN(CCc1ccccc1)C(=O)c1cccc(NC(=O)Cc2cccc(NC(=O)C3CCCN(C(=O)C4CCC4)C3)c2)c1 (stereo not drawn) | inactive |
| CN(C(=O)c1cccc(NC(=O)Cc2ccc(NC(=O)C3CCCN(C(=O)C4CC4)C3)cc2)c1)C1CC1 (stereo not drawn) | inactive |
| COc1cc2c(cc1OC)C1C(=O)c3cc(OS(C)(=O)=O)c(OC)cc3C1N(C)C2=O (stereo not drawn) | inactive |
| COc1ccc2oc(N)nc2c1 | inactive |
| CCOC(=O)C1CCCN(C(=O)C2CCN(S(=O)(=O)c3ccc(Cl)c(C(F)(F)F)c3)CC2)C1 (stereo not drawn) | inactive |
| NC1=NOC(=O)C1C1CCCCC1 (stereo not drawn) | inactive |
| CN1CCC(N(C)C(=O)c2ccc(Cl)c(S(=O)(=O)Nc3ccc(Cl)cc3)c2)CC1 | inactive |
| CC1C(C)N(C(=O)CCl)c2ccccc2N1C(=O)CCl (stereo not drawn) | inactive |
